Our source for the growth values is PubChem BioAssay (NCI).

Compounds without any hit were thinned out: in the full panel of roughly 83,000, 20% have a hit.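 96-well plates, one dose, 48 hours. Percent growth reported; active if below 10.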 Unmarked numbers belong to inactive results. Activity calls are given as the source filed them.

Among the test systems are SR leukemia; RPMI-8226 leukemia; OVCAR-8 ovarian; OVCAR-5 ovarian; OVCAR-4 ovarian; SK-OV-3 ovarian; IGROV1 ovarian; OVCAR-3 ovarian; HS 578T breast; NCI/ADR-RES ovarian; T-47D breast; BT-549 breast; MDA-MB-435 melanoma; SW-620 colon; MCF7 breast; HCT-116 colon; HCC-2998 colon; KM12 colon.
What all share (assay): NCI-60 one-dose screen, 48 h (100 = growth as untreated, 0 = no growth, -100 = all killed)
Common to all, as to settings: 10 µM unless noted

On to `COc1cc(-c2cc(-c3nc4ccc(Cl)cc4[nH]3)[nH]n2)cc(OC)c1OC`, for which the growth is 41.9% in the assay on SR leukemia; 9.58% (active) in the assay with RPMI-8226 leukemia; 3.73% (active) in the assay with OVCAR-8 ovarian; 97.3% in the assay with OVCAR-5 ovarian; 32.2% in the assay on OVCAR-4 ovarian; 61.7% in the assay with SK-OV-3 ovarian. Also, the growth with IGROV1 ovarian was 44.3%; in the assay on OVCAR-3 ovarian, 57.8%; in the assay on HS 578T breast, 84.2%; with NCI/ADR-RES ovarian, 20%; with T-47D breast it was 0.183% (active); in the assay with BT-549 breast, 22.4%. Also, the growth was 39.5% in the assay with MDA-MB-435 melanoma; 78.7% in the assay with SW-620 colon; 47% with MCF7 breast; 49.4% with HCT-116 colon; 89% in the assay on HCC-2998 colon; 47% in the assay with KM12 colon.
Regarding `CCN(CC)Cc1cc(Nc2c3ccccc3nc3cc(Cl)ccc23)ccc1O`, the growth in the assay on SR leukemia was -37.1% (active); in the assay with RPMI-8226 leukemia, -21.1% (active); in the assay on OVCAR-8 ovarian it was -60.1% (active); with OVCAR-5 ovarian, -15.3% (active); with OVCAR-4 ovarian, -97.8% (active); in the assay with SK-OV-3 ovarian, -2.76% (active). The growth was 2.96% (active) in the assay on IGROV1 ovarian; -92.2% (active) in the assay on OVCAR-3 ovarian; -30.9% (active) in the assay on HS 578T breast; -38.5% (active) in the assay on NCI/ADR-RES ovarian; -68.2% (active) in the assay on T-47D breast; -58% (active) in the assay on BT-549 breast. Also, the growth was -92.7% (active) in the assay with MDA-MB-435 melanoma; -41% (active) in the assay with SW-620 colon; -60.7% (active) in the assay with MCF7 breast; -43% (active) in the assay on HCT-116 colon; -100% (active) in the assay on HCC-2998 colon; -30% (active) in the assay on KM12 colon.
With `CCCCN(CCCC)Cc1c(C)[nH]c2cc(OC)ccc2c1=O`, the growth is 92.8% in the assay on SR leukemia; 99.7% with RPMI-8226 leukemia; 91.9% in the assay on OVCAR-8 ovarian; 119% in the assay on OVCAR-5 ovarian; 106% in the assay with OVCAR-4 ovarian; 92.2% in the assay on SK-OV-3 ovarian. Further, the growth was 113% with IGROV1 ovarian; 96.6% in the assay on OVCAR-3 ovarian; 103% in the assay on HS 578T breast; 104% in the assay with NCI/ADR-RES ovarian; 95.7% in the assay with T-47D breast; 108% with BT-549 breast. Also, the growth in the assay with MDA-MB-435 melanoma was 104%; with SW-620 colon, 101%; with MCF7 breast, 94.8%; in the assay with HCT-116 colon, 95.2%; in the assay with HCC-2998 colon, 94.6%; in the assay on KM12 colon, 104%.
Regarding `Nc1cccc(NC(=O)C(=O)Nc2cccc(N)c2)c1`, the growth in the assay on SR leukemia was 115%; in the assay on RPMI-8226 leukemia, 88.1%; with OVCAR-8 ovarian, 94.8%; in the assay with OVCAR-5 ovarian, 94.5%; in the assay with OVCAR-4 ovarian, 126%; in the assay with SK-OV-3 ovarian, 117%. Moreover, the growth is 75.7% in the assay on IGROV1 ovarian; 101% with OVCAR-3 ovarian; 89.8% in the assay on HS 578T breast; 93.1% in the assay with NCI/ADR-RES ovarian; 105% with T-47D breast; 127% in the assay on BT-549 breast. Further, the growth with MDA-MB-435 melanoma was 102%; with SW-620 colon it was 95.5%; in the assay with MCF7 breast it was 100%; in the assay on HCT-116 colon it was 80.2%; in the assay with HCC-2998 colon, 105%; with KM12 colon, 98.7%.
Consider `Oc1cc(O)c2c(=S)cc(-c3ccc(Cl)cc3)oc2c1`, for which the growth in the assay with SR leukemia is 36.1%; in the assay on RPMI-8226 leukemia, -4.71% (active); in the assay with OVCAR-8 ovarian, 35%; in the assay on OVCAR-5 ovarian, 60.3%; with OVCAR-4 ovarian, 6.46% (active); with SK-OV-3 ovarian it was 61.8%. The growth in the assay with IGROV1 ovarian was 26.1%; in the assay on OVCAR-3 ovarian, 17.6%; in the assay with HS 578T breast it was 40.5%; in the assay on NCI/ADR-RES ovarian, 25.5%; in the assay on T-47D breast it was 0.614% (active); in the assay on BT-549 breast it was 38.4%. The growth with MDA-MB-435 melanoma is 25.9%; in the assay on SW-620 colon it was 41.5%; in the assay on MCF7 breast it was 6.22% (active); with HCT-116 colon, 17.6%; in the assay with HCC-2998 colon it was 57.7%; in the assay on KM12 colon it was 38.7%.
Take `CCCCCCCCCCCCCCCC[N+]1(CC)CCCC1`: the growth was -39.9% (active) with SR leukemia; -54.7% (active) with RPMI-8226 leukemia; -42.5% (active) in the assay with OVCAR-8 ovarian; 0.586% (active) with OVCAR-5 ovarian; -4.99% (active) with OVCAR-4 ovarian; -25.1% (active) in the assay with SK-OV-3 ovarian. The growth was -76% (active) with IGROV1 ovarian; -52.5% (active) in the assay on OVCAR-3 ovarian; -8.22% (active) in the assay on HS 578T breast; 85.8% with NCI/ADR-RES ovarian; 18.6% with T-47D breast; -25.8% (active) in the assay with BT-549 breast. The growth in the assay with MDA-MB-435 melanoma was -60.6% (active); with SW-620 colon, -8.83% (active); with MCF7 breast, -18.2% (active); with HCT-116 colon it was -46.4% (active); in the assay on HCC-2998 colon, -59.5% (active); in the assay with KM12 colon it was -90.6% (active).
Turning to `COc1cc(NCCCCN=C(N)N)c2ncccc2c1`, the growth in the assay on SR leukemia was 116%; with RPMI-8226 leukemia, 87.7%; in the assay on OVCAR-8 ovarian, 60.8%; in the assay with OVCAR-5 ovarian, 86.7%; with OVCAR-4 ovarian, -99.4% (active); in the assay with SK-OV-3 ovarian, 88.3%. In addition, the growth with IGROV1 ovarian is 56.8%; in the assay with OVCAR-3 ovarian it was 8.54% (active); in the assay on HS 578T breast, 94%; with NCI/ADR-RES ovarian it was 104%; in the assay on T-47D breast, 18%; in the assay with BT-549 breast, 54.4%. The growth in the assay with MDA-MB-435 melanoma is 104%; with SW-620 colon, 80.8%; with MCF7 breast, -48% (active); with HCT-116 colon, 79.1%; in the assay with HCC-2998 colon it was 84.3%; in the assay on KM12 colon, 47.5%.
Consider `CCCC(=O)Oc1ccc(/C(=C(/CC)Cc2ccccc2)c2ccc(OCCN3CCCC3)cc2)cc1`, for which the growth was 1.36% (active) in the assay on SR leukemia; 33.3% with RPMI-8226 leukemia; 96.4% in the assay on OVCAR-8 ovarian; 84.2% in the assay with OVCAR-5 ovarian; 68.4% with OVCAR-4 ovarian; 97% with SK-OV-3 ovarian. Also, the growth is 74% in the assay on IGROV1 ovarian; 74.1% in the assay with OVCAR-3 ovarian; 82.7% with HS 578T breast; 69.9% in the assay with NCI/ADR-RES ovarian; 48.9% with T-47D breast; 85.3% in the assay with BT-549 breast. The growth with MDA-MB-435 melanoma is 57.1%; in the assay on SW-620 colon it was 80.5%; with MCF7 breast it was 24.9%; in the assay with HCT-116 colon it was 68.7%; in the assay on HCC-2998 colon, 42.6%; in the assay on KM12 colon, 70.8%.
